In PubChem BioAssay (NCATS):
Several values for one entry are separate records, joined by “and”; a condition that tells them apart may be missing. Equal entries are not always repeated. Results filed as inconclusive are left out. A call without a number means that no potency is given here. Values without a mark were called inactive. Activity calls are given as the source filed them. Unless noted, calls come from the whole dose curve; as a rule, active = well fitted curve in the direction sought with a large enough effect; inconclusive = small, poorly fitted or top-dose-only effect, or another doubt; inactive = no such curve, though single readings can be large; an effect the other way counts as inactive or inconclusive. *1 amine or outer side, *2 acyl side, *3 side chain or, on linkers, in order; H or OH if unused. Where a SMILES comes first, the peptide text is derived from it. Bridges are numbered along the chain shown (N, C = ends). [ ]: non-standard residue; d: D form. The star is where a group is joined. pTerphenylCO(4''-OnC5H11) = CCCCCOc1ccc(-c2ccc(-c3ccc(C(=O)*)cc3)cc2)cc1; Orn(4R-OH,5R-OH) = O=C([C@H](C[C@@H](O)[C@@H](O)N[*:3])N[*:1])[*:2]; hTyr(3S-OH,4S-OH) = N[C@H](C(=O)O)[C@H](O)[C@@H](O)c1ccc(O)cc1; Pro(3S-OH,4S-Me) = C[C@H]1CN[C@H](C(=O)O)[C@H]1O; Hyp = O=C(O)[C@@H]1C[C@@H](O)CN1

Tests used:
[1] = biological target: Calcium and integrin-binding protein 1 (Homo sapiens) (UniProt Q99828); assay: Primary qHTS for Identification of Calcium Integrin Binding Protein 1 (CIB1) Competitor (AID 1508620);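 note: GST tagged CIB1 binding a fluorescein labelled alphaIIb integrin peptide tracer; top concentration of the series differs between compounds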
Sequence of Calcium and integrin-binding protein 1 (Homo sapiens) (Q99828 whole entry, looked up): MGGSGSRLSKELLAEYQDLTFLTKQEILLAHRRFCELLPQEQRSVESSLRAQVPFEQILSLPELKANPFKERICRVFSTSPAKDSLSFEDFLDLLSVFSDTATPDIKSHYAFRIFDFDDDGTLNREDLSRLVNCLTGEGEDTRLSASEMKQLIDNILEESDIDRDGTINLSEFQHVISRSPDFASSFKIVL
How it was run: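 CIB1-GST (1 uM final) and compound incubated 15 min at room temperature before adding FITC-alphaIIb peptide tracer (100 nM final). Competition for binding read by fluorescence polarization (ex 480, em 540) after another 15 min at room temperature.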

[2] = biological target: Cytochrome P450 2C9 (Homo sapiens) (UniProt P11712); assay: Cytochrome P450 family 2 subfamily C member 9 (CYP2C9) small molecule antagonists: luciferase biochemical (cell-free) qHTS assay (AID 1645842; active = well fitted curve in the direction sought with a large enough effect in the repeat runs; an effect the other way counts as inactive or inconclusive; note: nearly all actives have a fitted effect of over 55% in size; note: potency is the fitted concentration of half-maximal effect)
Sequence of Cytochrome P450 2C9 (Homo sapiens) (P11712 whole entry, looked up): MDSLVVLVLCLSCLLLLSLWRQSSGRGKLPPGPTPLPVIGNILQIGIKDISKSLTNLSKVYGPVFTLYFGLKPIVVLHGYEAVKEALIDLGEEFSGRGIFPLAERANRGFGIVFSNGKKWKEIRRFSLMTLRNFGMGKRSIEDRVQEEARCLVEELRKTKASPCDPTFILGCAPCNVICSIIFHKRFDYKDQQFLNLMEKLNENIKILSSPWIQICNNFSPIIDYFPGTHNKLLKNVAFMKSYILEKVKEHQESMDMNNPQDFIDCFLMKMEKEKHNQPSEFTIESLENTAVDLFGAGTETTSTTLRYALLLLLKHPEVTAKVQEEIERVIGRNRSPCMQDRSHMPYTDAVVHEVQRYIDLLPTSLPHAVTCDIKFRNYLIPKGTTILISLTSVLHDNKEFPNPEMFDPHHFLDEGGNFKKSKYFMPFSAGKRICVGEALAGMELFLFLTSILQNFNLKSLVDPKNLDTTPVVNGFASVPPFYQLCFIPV
How it was run: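 Luminescence, after 20 min with luciferin detection reagent, reflected CYP2C9 turnover during a 1 h NADPH-driven reaction at 37C. Enzyme-substrate mix contained 0.4% bovine serum albumin and was preincubated with compound 10 min at room temperature.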

[3] = Primary qHTS for inhibitors of nuclear receptor binding SET domain protein 2 (NSD2) in an isogenic RCH-ACV NSD2 p.E1099K mutant (9B) (AID 1645876); note: nearly all actives have a fitted effect of over 70% in size; note: potency is the fitted concentration of half-maximal effect
[4] = Primary qHTS for inhibitors of nuclear receptor binding SET domain protein 2 (NSD2) in an RCH-ACV wild type WT cells (2C) (AID 1645877); note: nearly all actives have a fitted effect of over 70% in size; note: potency is the fitted concentration of half-maximal effect
[5] = biological target: N-terminal Xaa-Pro-Lys N-methyltransferase 1 (Homo sapiens) (UniProt Q9BV86); assay: Confirmatory qHTS for Inhibitors of N-terminal methyltransferase 1 (NTMT1): MTaseGlo Assay (AID 1645874); note: nearly all actives have a fitted effect of over 65% in size; note: potency is the fitted concentration of half-maximal effect
Sequence of N-terminal Xaa-Pro-Lys N-methyltransferase 1 (Homo sapiens) (Q9BV86 whole entry, looked up): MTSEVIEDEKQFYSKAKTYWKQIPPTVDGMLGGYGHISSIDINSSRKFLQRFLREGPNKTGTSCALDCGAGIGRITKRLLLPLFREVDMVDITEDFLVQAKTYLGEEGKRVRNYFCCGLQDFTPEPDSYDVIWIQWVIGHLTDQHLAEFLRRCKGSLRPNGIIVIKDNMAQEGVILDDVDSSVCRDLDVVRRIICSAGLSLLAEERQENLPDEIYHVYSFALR
How it was run: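 NTMT1 (125 nM) preincubated 15 min with compound and 100 uM SAM, then 1 uM SPKRIA peptide added for 30 min at room temperature. SAH detected by MTase-Glo luminescence; normalized to no-enzyme and DMSO controls, fitted to 4-parameter Hill.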

CN(C)CC#CCCC(=O)C(O)(c1ccccc1)C1CCC1 (centres undefined)
Potency [1]: inactive
Potency [2]: 10.7 µM (active)
Potency [3]: inactive
Potency [4]: inactive

COc1ccc(NC(=O)c2ccc(-c3ccc(C(=N)N)cc3C)cc2)cc1N1CCN(C)CC1
Potency [1]: inactive
Potency [2]: inactive
Potency [3]: inactive

COc1ccc2cc3c(NC(=O)c4ccco4)nn(C)c3nc2c1
Potency [1]: inactive
Potency [2]: 15.1 µM (active)
Potency [5]: inactive

CC(C)c1ccccc1OC(=O)NCCc1ccc2ccccc2c1
Potency [1]: inactive
Potency [2]: 0.952 µM (active)
Potency [3]: inactive
Potency [4]: inactive

CCNC(=O)Nc1ccc(-c2nc3c(c(N4CCOCC4C)n2)CCN(C2COC2)C3)cc1 (centres undefined)
Potency [1]: inactive
Potency [2]: 16.9 µM (active)
Potency [3]: 0.325 µM (active)
Potency [4]: 0.459 µM (active)

C=CC(=O)N1CCC[C@@H](n2nc(-c3cccc(C(=O)Nc4ccc(C(C)C)c(C)c4)c3)c3c(N)ncnc32)C1
Potency [1]: inactive
Potency [2]: 8.49 µM (active)
Potency [3]: 8.17 µM (active)
Potency [4]: 9.16 µM (active)

CNc1nc(NCc2ccc(NS(C)(=O)=O)cc2Cl)cc(-c2ccccn2)n1
Potency [1]: inactive
Potency [2]: 2.68 µM (active)
Potency [3]: 11.5 µM (active)
Potency [4]: 7.28 µM (active)

O=C(O)c1cc(N(Cc2ccc(C3CCCCC3)cc2)C(=O)c2ccc(Oc3ccccc3)cc2)ccc1O
Potency [1]: inactive
Potency [2]: 23.9 µM (active)
Potency [5]: 30.8 µM (active)

OC(CC1c2ccccc2-c2cncn21)C1CCCCC1 (centres undefined)
Potency [1]: inactive
Potency [2]: 2.68 µM (active)
Potency [3]: 23 µM (active)

C/C=C(\C)C(=O)O[C@H]1C[C@](C)(O)[C@H]2CC=C(C)[C@H]2[C@@H]2OC(=O)[C@H](C)[C@H]21
Potency [1]: inactive
Potency [3]: inactive

C=C1C(=O)O[C@H]2CC(=C)[C@H]3CC[C@@](C)(O)[C@@H]3CC12 (some centres undefined)
Potency [1]: inactive
Potency [3]: 12.9 µM (active)

NCC(CNc1nc(Nc2cccc(NC(=O)N3CCCC3)c2)ncc1I)C(=O)c1cccs1 (centres undefined)
Potency [1]: inactive
Potency [5]: 22.4 µM (active)
Potency [3]: 1.15 µM (active)
Potency [4]: 2.58 µM (active)

CC(=O)NC(C)c1cnc(-c2cnc(Oc3ccc(OC(C)C)cc3)s2)s1 (centres undefined)
Potency [1]: inactive
Potency [2]: 9.52 µM (active)
Potency [3]: 10.3 µM (active)
Potency [4]: 8.17 µM (active)

O=C(Cc1cccc(OC(F)(F)F)c1)Nc1ccc(CCCCc2nnc(NC(=O)Cc3ccccn3)s2)nn1
Potency [1]: inactive
Potency [3]: inactive

C[C@@]12C(=O)N(c3ccc(C(=O)Nc4cccc5cccnc45)cc3)C(=O)[C@@H]1[C@@H]1C=C[C@H]2C1
Potency [1]: inactive
Potency [3]: inactive

CCCCCCOC(=O)/N=C(\N)c1ccc(NCc2nc3cc(C(=O)N(CCC(=O)OCC)c4ccccn4)ccc3n2C)cc1
Potency [1]: inactive
Potency [2]: inactive
Potency [3]: 20.5 µM (active)
Potency [4]: 16.3 µM (active)

CCCCCOc1ccc(-c2ccc(-c3ccc(C(=O)N[C@H]4C[C@@H](O)[C@@H](O)NC(=O)[C@@H]5[C@@H](O)[C@@H](C)CN5C(=O)[C@H]([C@@H](C)O)NC(=O)[C@H]([C@H](O)[C@@H](O)c5ccc(O)cc5)NC(=O)[C@@H]5C[C@@H](O)CN5C(=O)[C@H]([C@@H](C)O)NC4=O)cc3)cc2)cc1 ({pTerphenylCO(4''-OnC5H11)}-[Orn(4R-OH,5R-OH)]T[Hyp][hTyr(3S-OH,4S-OH)]T[Pro(3S-OH,4S-Me)]; lactam 1-C)
Potency [1]: inactive
Potency [5]: inactive
Potency [3]: inactive

CCCC(=O)C1(c2ccccc2)CCN(C(=O)[C@@H](Cc2ccc(OC)cc2)NC(=O)[C@@H](N)Cc2cncn2C)CC1
Potency [1]: inactive
Potency [2]: 19 µM (active)
Potency [4]: 18.3 µM (active)

O=C(Cc1c(F)cccc1F)Nc1cc(OCc2ccc(Cl)cc2)ccn1
Potency [1]: inactive
Potency [5]: inactive
Potency [3]: 18.3 µM (active)

C=C[C@H](/C=C\c1ccc(O)cc1)c1ccc(O)cc1
Potency [1]: inactive
Potency [3]: 16.3 µM (active)

CCn1c(=O)c(-c2ccc(Cl)cc2Cl)cc2cnc(Nc3ccc(N4CCNCC4)c(F)c3)nc21
Potency [1]: inactive
Potency [2]: inactive
Potency [3]: 290 nM (active) and 662 nM (active)
Potency [4]: 728 nM (active) and 742 nM (active)

S=C(c1ccc(-c2ccc(Cl)c(Cl)c2)o1)N1CCCCC1
Potency [1]: inactive
Potency [2]: 3.38 µM (active)
Potency [4]: inactive

Cc1cc(-c2cnc(N)c3c(-c4ccc5scnc5c4)csc23)n(C)n1
Potency [1]: inactive
Potency [2]: 10.7 µM (active)
Potency [3]: 4.59 µM (active)
Potency [4]: 5.78 µM (active)

COc1cc(CCc2ccc(OCC=C(C)C)cc2)cc(OC)c1OC
Potency [1]: inactive
Potency [5]: inactive
Potency [4]: inactive

COC1C(OC(=O)/C=C/C=C/C=C/C=C/C(=O)O)CCC2(CO2)C1C1(C)OC1CC=C(C)C (centres undefined)
Potency [1]: inactive
Potency [3]: inactive
